# Values joined by “and” are separate entries in the source; they are usually repeats but may differ in a detail not shown here. Equal entries are not always repeated. Results filed as inconclusive are left out. A call without a number means that no potency is given here. Active and inactive are the calls of the source. Calls follow the shape of the dose curve; as a rule, active = well fitted inhibition curve with a large enough effect; inconclusive = small, poorly fitted or top-dose-only effect; inactive = flat fitted curve, though single readings scatter.
# How the values were obtained:
# Test in all cases: qHTS profiling for inhibitors of Plasmodium falciparum proliferation (AID 504749); also: nearly all actives have a fitted effect of over 60% in size
# Details in all cases: P. falciparum in erythrocytes, SYBR Green DNA, 72 h; series mostly up to 28.7 µM
# CP247 = tested on: CP247
# How it was run: (§1)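 SYBR Green fluorescence of parasite DNA, read after lysis and overnight dark incubation, measured growth over 72 h in erythrocyte culture at 0.3% parasitemia and 2.5% hematocrit. Data normalised to DMSO and 0.29 uM artemisinin, with plate-drift correction.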
# CP250 = tested on: CP250
# How it was run: as §1
# CP252 = tested on: CP252
# How it was run: as §1
# CP256 = tested on: CP256
# How it was run: as §1
# CP262 = tested on: CP262
# How it was run: as §1
# CP265 = tested on: CP265
# How it was run: as §1
# CP266 = tested on: CP266
# How it was run: as §1
# CP268 = tested on: CP268
# How it was run: as §1
# CP269 = tested on: CP269
# How it was run: as §1
# CP286 = tested on: CP286
# How it was run: as §1
# CP291 = tested on: CP291
# How it was run: as §1
# CP297 = tested on: CP297
# How it was run: as §1
# CP305 = tested on: CP305
# How it was run: as §1
# CP315 = tested on: CP315
# How it was run: as §1
# CP325 = tested on: CP325
# How it was run: as §1
# CP329 = tested on: CP329
# How it was run: as §1
# CP335 = tested on: CP335
# How it was run: as §1
# DFO2036 = tested on: DFO2036
# How it was run: as §1
# DIV14 = tested on: DIV14
# How it was run: as §1
# CP260 = tested on: CP260
# How it was run: as §1
# Potency is read from the fitted curve at half-maximal effect.
SMILES,Potency (CP247),Potency (CP250),Potency (CP252),Potency (CP256),Potency (CP262),Potency (CP265),Potency (CP266),Potency (CP268),Potency (CP269),Potency (CP286),Potency (CP291),Potency (CP297),Potency (CP305),Potency (CP315),Potency (CP325),Potency (CP329),Potency (CP335),Potency (DFO2036),Potency (DIV14),Potency (CP260)
CC1OC1P(=O)(O)O (stereo not drawn),inactive,inactive,inactive,inactive,inactive,inactive,inactive,inactive,inactive,inactive,inactive,inactive,inactive,inactive,inactive,inactive,inactive,inactive,inactive,–
CN1[C@@H]2CC[C@H]1CC(OC(c1ccccc1)c1ccccc1)C2 (stereo partly drawn),–,inactive,–,12.6 µM (active),–,–,inactive,–,–,11.2 µM (active),–,inactive,–,inactive,inactive,inactive,–,12.6 µM (active),2.39 µM (active) and 1.9 µM (active),inactive
O=C(CCN1CCN(CCO)CC1)N1c2ccccc2Sc2ccc(C(F)(F)F)cc21,–,–,–,11.2 µM (active),–,3.98 µM (active),–,inactive,–,12.6 µM (active),–,inactive,inactive,inactive,–,inactive,–,–,9.53 µM (active),11.2 µM (active)
CN(C)c1ccc(C(=C2C=CC(=[N+](C)C)C=C2)c2ccccc2)cc1,6.31 µM (active),11.2 µM (active),12.6 µM (active),10 µM (active),inactive,11.2 µM (active),12 µM (active),–,10.7 µM (active),2 µM (active),–,–,–,–,12 µM (active),–,4.78 µM (active),–,–,7.08 µM (active)
c1ccc2sc(SN3CCOCC3)nc2c1,inactive,inactive,inactive,inactive,inactive,inactive,inactive,inactive,inactive,inactive,inactive,inactive,inactive,inactive,inactive,inactive,inactive,inactive,–,–
COC(=O)C1=C(C)NC(C)=C(C(=O)OCC(C)C)C1c1ccccc1[N+](=O)[O-] (stereo not drawn),–,–,–,10 µM (active),–,–,–,–,–,8.91 µM (active),12 µM (active),16.9 µM (active),–,–,12 µM (active),–,–,–,10.7 µM (active),–
CCCCCCCCCCCC(=O)[O][Sn]([CH2]CCC)([CH2]CCC)[O]C(=O)CCCCCCCCCCC,inactive,inactive,inactive,inactive,inactive,inactive,inactive,inactive,inactive,–,inactive,inactive,inactive,inactive,inactive,inactive,inactive,inactive,inactive,10 µM (active)
CC1(C)C[C@@H]1C(=O)N/C(=C\CCCCSC[C@H](N)C(=O)O)C(=O)O,inactive,inactive,inactive,inactive,inactive,inactive,inactive,inactive,inactive,inactive,inactive,inactive,inactive,inactive,inactive,inactive,inactive,inactive,inactive,–
COc1cc(CNC(=O)CCCC/C=C/C(C)C)ccc1O,inactive,inactive,inactive,inactive,inactive,inactive,–,inactive,inactive,inactive,inactive,inactive,inactive,inactive,inactive,inactive,inactive,inactive,inactive,inactive
CCCC(=O)OC[C@@H](OC(=O)CCC)[C@@H](OC(=O)CCC)[C@H](Cn1c2nc(=O)[nH]c(=O)c-2nc2cc(C)c(C)cc21)OC(=O)CCC,–,–,–,–,inactive,–,inactive,inactive,inactive,–,inactive,inactive,–,inactive,inactive,inactive,–,–,inactive,–
CC(=O)[C@]1(O)Cc2c(O)c3c(c(O)c2[C@@H](O[C@H]2C[C@H](N)[C@H](O)[C@H](C)O2)C1)C(=O)c1c(O)cccc1C3=O,5.62 µM (active),11.2 µM (active),–,–,15.1 µM (active),–,–,12 µM (active),9.53 µM (active),2.24 µM (active),9.53 µM (active),13.5 µM (active),7.57 µM (active),–,15.1 µM (active),–,5.36 µM (active),7.94 µM (active),4.26 µM (active),3.55 µM (active)
CCCCCC[C@@H](O)C/C=C\CCCCCCCC(=O)O,inactive,inactive,inactive,inactive,inactive,inactive,–,inactive,inactive,inactive,inactive,inactive,inactive,inactive,inactive,inactive,inactive,inactive,inactive,inactive
Nc1ccc(O)c(C(=O)O)c1,inactive,inactive,inactive,inactive,inactive,inactive,–,inactive,inactive,inactive,inactive,inactive,inactive,inactive,inactive,inactive,inactive,inactive,inactive,inactive
CN1[C@@H]2CC[C@H]1CC(OC(=O)C(CO)c1ccccc1)C2 (stereo partly drawn),inactive,inactive,inactive,–,inactive,inactive,inactive,inactive,inactive,inactive,inactive,inactive,inactive,inactive,inactive,inactive,inactive,inactive,inactive,inactive
CC1(C)[C@@H](O)CC[C@]2(C)[C@H]3C(=O)C=C4[C@@H]5C[C@@](C)(C(=O)O)CC[C@]5(C)CC[C@@]4(C)[C@]3(C)CC[C@@H]12,inactive,inactive,inactive,inactive,inactive,inactive,–,inactive,inactive,inactive,inactive,inactive,inactive,inactive,inactive,inactive,inactive,inactive,inactive,inactive
